Data as given in PubChem BioAssay (Tox21).
Results filed as inconclusive are left out. Calls of active or inactive are those of the source. Unless noted, the call rests on the fitted dose curve; in most records, active means well fitted curve in the direction sought with a large enough effect in the repeat runs; inconclusive means weak or mixed curves; inactive means no such curve, though single readings can be large; an effect the other way counts as inactive or inconclusive.

Tests used:
[1] = qHTS assay to identify small molecule agonists of the estrogen related receptor (ERR) signaling pathway from Tox21 library (AID 1224849; calls by dose curve; further: nearly all actives have a fitted effect of over 15% in size); settings: ERR reporter cell line, ONE-Glo luciferase, 18 h; series mostly up to 92.4 µM
How it was run: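 ERR cells, 6 h pre-incubation 37 C/5% CO2; cpd in DMSO pinned; 18 h 37 C; ONE-Glo added, 30 min RT; luminescence read. Agonist mode, qHTS.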

[2] = qHTS RealTime-Glo MT Cell Viability Assay in HepG2 cells - 24 hour (AID 1224867); settings: RealTime-Glo luminescence; series mostly up to 76.8 µM; further: nearly all actives have a fitted effect of over 50% in size
How it was run: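 HepG2 suspension premixed with RealTime-Glo reagents is plated at 600 cells per well and left 5 h at 37 C/5% CO2. Compounds in DMSO then go in, and bioluminescence reflecting viable cell number is recorded over 40 h.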

[3] = qHTS RealTime-Glo MT Cell Viability Assay in HEK293 cells - 32 hour (AID 1224868); settings: RealTime-Glo luminescence; series mostly up to 76.8 µM; further: top concentration of the series differs between compounds; nearly all actives have a fitted effect of over 50% in size
How it was run: (§1)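 Reads taken at 0, 8, 16, 24, 32 and 40 h from the same wells. HEK293 cells (600/well) carried RealTime-Glo reagents from seeding, with compound added after a 5 h settle at 37 C.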

[4] = A CellTox Green Cytotoxicity Assay to monitor cytotoxicity in HEK293 cells - 0 hour (AID 1224869); settings: CellTox Green fluorescence; series mostly up to 76.8 µM; further: nearly all actives have a fitted effect of over 50% in size
How it was run: (§2)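 Nonlytic real-time cytotoxicity: HEK293 + CellTox Green reagent plated, 5 h preincubation, pintool compound addition (23 nL in DMSO), 37 C for 40 h, fluorescence measured at successive time points.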

[5] = qHTS RealTime-Glo MT Cell Viability Assay in HepG2 cells - 40 hour (AID 1224870); settings: RealTime-Glo luminescence; series mostly up to 76.8 µM; further: nearly all actives have a fitted effect of over 50% in size
How it was run: (§3)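 HepG2 cells mixed with RealTime-Glo MT reagents (NanoLuc plus cell-permeant prosubstrate) were seeded at 600 cells/well, incubated 5 h at 37 C/5% CO2, then pinned with compounds in DMSO; nonlytic luminescence tracked viability during 40 h treatment.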

[6] = qHTS RealTime-Glo MT Cell Viability Assay in HEK293 cells - 16 hour (AID 1224872); settings: RealTime-Glo luminescence; series mostly up to 76.8 µM
How it was run: as §1

[7] = qHTS RealTime-Glo MT Cell Viability Assay in HEK293 cells - 40 hour (AID 1224874); settings: RealTime-Glo luminescence; max response: stronger effect = lower value; further: nearly all actives have a fitted effect of over 50% in size
How it was run: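 Cells were seeded together with NanoLuc luciferase and a prosubstrate that viable cells reduce to a luciferase substrate. After a 5 h incubation at 37 C/5% CO2, compounds were added and luminescence was measured repeatedly during 40 h of treatment.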

[8] = A CellTox Green Cytotoxicity Assay to monitor cytotoxicity in HEK293 cells - 24 hour (AID 1224875); settings: CellTox Green fluorescence; series mostly up to 76.8 µM; further: nearly all actives have a fitted effect of over 45% in size
How it was run: as §2

[9] = A CellTox Green Cytotoxicity Assay to monitor cytotoxicity in HEK293 cells - 40 hour (AID 1224871); settings: CellTox Green fluorescence; series mostly up to 76.8 µM; further: nearly all actives have a fitted effect of over 45% in size
How it was run: as §2

[10] = qHTS RealTime-Glo MT Cell Viability Assay in HepG2 cells - 8 hour (AID 1224873); settings: RealTime-Glo luminescence; series mostly up to 76.8 µM; further: nearly all actives have a fitted effect of over 55% in size
How it was run: as §3
On the % scale 0 is the no-effect control and ±100 the full control effect.

Cc1ccccc1C
inactive: outcome [1] | outcome [2] | Potency [3] | Potency [4] | outcome [5] | Potency [6] | max response [7] 13.2% | Potency [8]

CO[Si](CCCS)(OC)OC
inactive: outcome [2] | Potency [3] | Potency [4] | outcome [5] | Potency [9] | Potency [6] | outcome [10]

CCCCCCCC/C=C\CCCCCCCC(=O)OC[C@@H](O)[C@H]1OC[C@H](O)[C@H]1O
inactive: outcome [2] | Potency [3] | Potency [4] | outcome [5] | Potency [9] | Potency [6] | outcome [10] | max response [7] 7.57% | Potency [8]

O=[Si]=O
inactive: outcome [1] | outcome [2] | Potency [3] | Potency [4] | outcome [5] | Potency [6] | outcome [10] | max response [7] 0.247% | Potency [8]

NS(=O)(=O)c1cc2c(cc1Cl)NC(CC1CCCC1)NS2(=O)=O (stereo not drawn)
inactive: outcome [2] | Potency [3] | Potency [4] | outcome [5] | Potency [9] | Potency [6] | outcome [10] | max response [7] 5.55%

CCCO
inactive: outcome [2] | Potency [3] | Potency [4] | outcome [5] | Potency [9] | Potency [6] | outcome [10]

CC(=O)/C=C/c1ccco1
inactive: outcome [1] | outcome [2] | Potency [3] | Potency [4] | outcome [5] | Potency [6] | Potency [8]

CCOC(=O)CCc1ccccc1
inactive: outcome [2] | Potency [3] | Potency [4] | outcome [5] | Potency [9] | Potency [6] | outcome [10] | max response [7] 3.62%

Cc1cc(O)c2c(c1)C(=O)c1cccc(O)c1C2=O
inactive: outcome [2] | Potency [3] | Potency [4] | outcome [5] | Potency [9] | Potency [6] | outcome [10] | max response [7] 3.33%

O=S1(=O)CCCC1
inactive: outcome [2] | Potency [3] | Potency [4] | outcome [5] | Potency [9] | Potency [6] | outcome [10] | max response [7] 9.26%

CN(C1CCCCC1)S(=O)(=O)c1ccccc1N
inactive: outcome [1] | outcome [2] | Potency [4] | outcome [5] | Potency [9] | outcome [10] | Potency [8]

O=C1OC(=O)c2ccccc21
inactive: outcome [2] | Potency [3] | Potency [4] | outcome [5] | Potency [9] | Potency [6] | outcome [10] | max response [7] -12.4% | Potency [8]

CCCCC(C)C(=O)O (stereo not drawn)
inactive: outcome [1] | outcome [2] | Potency [3] | Potency [4] | Potency [9] | Potency [6]

O=S(=O)(O)CCO
inactive: outcome [2] | Potency [3] | Potency [4] | outcome [5] | Potency [9] | Potency [6] | outcome [10] | max response [7] -10.5% | Potency [8]

Oc1ccccc1Cc1ccccc1O
inactive: outcome [1] | outcome [2] | Potency [4] | outcome [5] | Potency [9] | outcome [10] | Potency [8]

CCCCCCCCCCCCCCCCCCN(C)C
inactive: outcome [1] | outcome [2] | Potency [3] | Potency [4] | outcome [5] | Potency [6] | max response [7] 0.677%

OC[C@@H](O)[C@H](O)[C@@H](O)[C@@H](O)CO
inactive: outcome [1] | outcome [2] | Potency [3] | Potency [4] | outcome [5] | Potency [6] | outcome [10] | Potency [8]

Cc1ccccc1N1CCN(CCc2nnc3n2CCCC3)CC1
inactive: outcome [2] | Potency [3] | Potency [4] | outcome [5] | Potency [9] | Potency [6] | outcome [10] | max response [7] -6.94% | Potency [8]

CCc1nccnc1C
inactive: outcome [1] | outcome [2] | Potency [3] | Potency [4] | outcome [5] | Potency [6] | outcome [10] | max response [7] 6.93% | Potency [8]

CCCCCC(=O)OCC
inactive: outcome [2] | Potency [3] | Potency [4] | outcome [5] | Potency [9] | Potency [6] | outcome [10] | max response [7] 5.39% | Potency [8]

CC(=O)N1CCN(c2ccc(O)cc2)CC1
inactive: outcome [2] | Potency [3] | Potency [4] | outcome [5] | Potency [9] | Potency [6] | outcome [10] | max response [7] 7.56% | Potency [8]

CC(C)c1ccccc1O
inactive: outcome [2] | Potency [3] | Potency [4] | outcome [5] | Potency [9] | Potency [6] | outcome [10] | max response [7] 12.5% | Potency [8]

C/C=C(\C)C(=O)OCC/C=C\CC
inactive: outcome [2] | Potency [3] | Potency [4] | outcome [5] | Potency [9] | Potency [6] | outcome [10] | max response [7] 2.25% | Potency [8]

C=C[C@@H](C)CCC=C(C)C
inactive: outcome [2] | Potency [3] | Potency [4] | outcome [5] | Potency [9] | Potency [6] | outcome [10] | max response [7] 9.85% | Potency [8]

CCCCC[Si](OCC)(OCC)OCC
inactive: outcome [2] | Potency [3] | Potency [4] | outcome [5] | Potency [9] | Potency [6] | outcome [10] | max response [7] -19.8% | Potency [8]

CCCCC(CC)COC(=O)c1ccccc1 (stereo not drawn)
inactive: outcome [2] | Potency [3] | Potency [4] | outcome [5] | Potency [9] | Potency [6] | outcome [10] | max response [7] 3.3% | Potency [8]
